Results published in PubChem BioAssay AID1159580 (chemical genetic matrix, 2015).
Among all 5,500 compounds or so, about 2,000 (36%) were called active. Inconclusive results (about 18%) are left out. No stated cut-off is given here; in the data, active means normalized growth mostly below about 0.91 (no sharp cut-off); inconclusive means no clear call, values can overlap the other calls; inactive means mostly above about 0.92. Some of the results follow.

Test: chemical genetic growth profiling, strain panel (AID 1159580);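 further: tested at 20 µM; growth read once vehicle control cultures reached saturation at 30 °C; 1 = growth at the plate median or of vehicle wells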
Details: S. cerevisiae deletion strains, growth OD

Measured: normalized growth

COc1cccc2c1CCC1=CC(=O)CC[C@@]12C
inactive: locus YAL013W, strain DEP1, stronger effect = lower value 0.996 | locus YAL021C, strain ccr4, stronger effect = lower value 1.02 | locus YAL026C, strain drs2, stronger effect = lower value 1.01 | locus YAL030W, strain snc1, stronger effect = lower value 0.986 | locus YBL061C, strain skt5, stronger effect = lower value 0.989 | locus YBR009C, strain hhf1, stronger effect = lower value 0.992 | locus YBR021W, strain FUR4, stronger effect = lower value 0.966 | locus YBR023C, strain chs3, stronger effect = lower value 1.01 | locus YBR171W, strain sec66, stronger effect = lower value 0.987 | locus YBR229C, strain ROT2, stronger effect = lower value 1 | locus YBR231C, strain swc5, stronger effect = lower value 1.02 | locus YBR279W, strain paf1, stronger effect = lower value 1 | locus YCL011C, strain gbp2, stronger effect = lower value 0.997 | locus YCL016C, strain dcc1, stronger effect = lower value 0.999 | locus YCL029C, strain bik1, stronger effect = lower value 0.985 | locus YCL069W, strain vba3, stronger effect = lower value 0.993 | locus YCR088W, strain abp1, stronger effect = lower value 0.994 | locus YDL005C, strain med2, stronger effect = lower value 1.02 | locus YDL035C, strain GPR1, stronger effect = lower value 0.976 | locus YDL040C, strain nat1, stronger effect = lower value 1 | locus YDL074C, strain BRE1, stronger effect = lower value 0.944 | locus YDL101C, strain DUN1, stronger effect = lower value 1.01 | locus YDL134C, strain PPH21, stronger effect = lower value 0.995 | locus YDL185W, strain tfp1, stronger effect = lower value 1 | locus YDL192W, strain arf1, stronger effect = lower value 0.993 | locus YDR001C, strain nth1, stronger effect = lower value 1 | locus YDR069C, strain doa4, stronger effect = lower value 0.987 | locus YDR101C, strain arx1, stronger effect = lower value 0.981 | locus YDR137W, strain rgp1, stronger effect = lower value 1.07 | locus YDR150W, strain NUM1, stronger effect = lower value 1 | locus YDR159W, strain sac3, stronger effect = lower value 0.997 | locus YDR162C, strain NBP2, stronger effect = lower value 0.966 | locus YDR195W, strain ref2 1.04 | locus YDR297W, strain sur2, stronger effect = lower value 0.995 | locus YDR318W, strain mcm21, stronger effect = lower value 0.973 | locus YDR334W, strain swr1, stronger effect = lower value 1.02 | locus YDR335W, strain msn5, stronger effect = lower value 1.01 | locus YDR388W, stronger effect = lower value 0.989 | locus YDR392W, strain spt3, stronger effect = lower value 0.984 | locus YDR502C, strain sam2, stronger effect = lower value 0.961 | locus YEL003W, strain gim4, stronger effect = lower value 1 | locus YEL037C, strain rad23, stronger effect = lower value 0.993 | locus YEL061C, strain CIN8 (second series), stronger effect = lower value 1.01 | locus YEL061C, strain CIN8, stronger effect = lower value 1 | locus YER015W, strain faa2, stronger effect = lower value 1.01 | locus YER016W, strain bim1, stronger effect = lower value 1 | locus YER110C, stronger effect = lower value 0.983 | locus YER111C, strain swi4, stronger effect = lower value 1 | locus YER155C, strain BEM2 (second series), stronger effect = lower value 0.989 | locus YER155C, strain BEM2, stronger effect = lower value 1 | locus YER167W, strain BCK2, stronger effect = lower value 0.996 | locus YFR010W, strain ubp6, stronger effect = lower value 1.01 | locus YGL078C, strain dbp3, stronger effect = lower value 0.998 | locus YGL086W, strain mad1, stronger effect = lower value 0.987 | locus YGL167C, strain pmr1, stronger effect = lower value 1 | locus YGL173C, strain kem1, stronger effect = lower value 0.993 | locus YGL227W, strain vid30, stronger effect = lower value 1.01 | locus YGL240W, strain doc1, stronger effect = lower value 0.995 | locus YGL248W, strain PDE1, stronger effect = lower value 0.996 | locus YGL253W, strain hxk2, stronger effect = lower value 1.02 | locus YGR078C, strain PAC10, stronger effect = lower value 0.983 | locus YGR135W, strain pre9, stronger effect = lower value 0.939 | locus YGR229C, strain SMI1, stronger effect = lower value 0.98 | locus YGR252W, strain gcn5, stronger effect = lower value 0.814 | locus YHR013C, strain ard1, stronger effect = lower value 0.967 | locus YHR027C, strain rpn1, stronger effect = lower value 1.01 | locus YHR030C, strain SLT2, stronger effect = lower value 0.994 | locus YHR079C, strain IRE1 (second series), stronger effect = lower value 0.973 | locus YHR094C, strain hxt1, stronger effect = lower value 0.998 | locus YHR129C, strain ARP1, stronger effect = lower value 0.995 | locus YHR142W, strain chs7, stronger effect = lower value 0.975 | locus YHR200W, strain rpn10, stronger effect = lower value 0.989 | locus YIL066C, strain RNR3, stronger effect = lower value 0.955 | locus YIL073C, strain SPO22, stronger effect = lower value 0.949 | locus YIL125W, strain kgd1, stronger effect = lower value 0.992 | locus YIR030C, strain dcg1, stronger effect = lower value 0.983 | locus YJL092W, strain hpr5, stronger effect = lower value 1.02 | locus YJL095W, strain BCK1 (second series), stronger effect = lower value 1 | locus YJL095W, strain BCK1, stronger effect = lower value 0.972 | locus YJL115W, strain asf1, stronger effect = lower value 1.01 | locus YJL129C, strain trk1, stronger effect = lower value 0.973 | locus YJL134W, strain LCB3, stronger effect = lower value 1.01 | locus YJL154C, strain vps35, stronger effect = lower value 1 | locus YJL164C, strain tpk1, stronger effect = lower value 0.996 | locus YJL166W, strain qcr8, stronger effect = lower value 0.987 | locus YJL168C, strain set2, stronger effect = lower value 0.984 | locus YJL187C, strain SWE1 (second series), stronger effect = lower value 0.989 | locus YJR043C, strain POL32, stronger effect = lower value 0.97
